# aSyn rescue: qHTS of alpha-syn Inhibitors; Yeast expressing alpha-synuclein, growth rescue, BacTiter-Glo, 24 h; Potency, µM (highest dose often 46.1 µM), hits mostly activators; 0.14% of 370,000 active; AID 652106, 2013; further: nearly all actives have a fitted effect of over 65% in size
#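 Rescue of yeast growth: cells expressing toxic alpha-synuclein, induced in galactose at OD600 0.02, incubated with compound 24 h at 30 C. ATP luminescence quantified growth; inhibitors of toxicity appear as activators.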
# FUS yeast rescue: qHTS for Suppressors of FUS Proteinopathy: Primary screen using FUS-linked yeast assay; S. cerevisiae FUS-expressing, growth rescue, OD600, 24 h; Potency, µM (top dose mostly 76.6 µM), hits mostly activators; 0.24% of 390,000 active; AID 1347120, 2019; further: nearly all actives have a fitted effect of over 55% in size
#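 Galactose (2%) drives FUS expression in yeast precultured in raffinose; seeding density OD 0.005. Test compounds incubated 24hr at 30C and 99% humidity before absorbance at 600 nm was measured.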
# Abeta rescue: qHTS for compounds that reverse cellular toxicity of Amyloid beta (A-beta) peptide in yeast: Primary Screen; AID 1347071, 2019; yeast expressing A-beta42, growth rescue, OD600, 48 h; response scale: 0% DMSO, 100% iron-clioquinol control; Potency, µM (titrated, usually from 46.1 µM), usual class: activators; 0.063% of 410,000 active; further: nearly all actives have a fitted effect of over 55% in size
#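 Growth rescue measured by 600 nm absorbance after 48 h yeast culture at 30 C with compound. Values normalized between DMSO and an equimolar ferric chloride plus clioquinol control.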
# Mito fusion yeast: qHTS Assay for Small Molecule Inhibitors of Mitochondrial Division or Activators of Mitochondrial Fusion; S. cerevisiae fusion-defective mutant growth rescue, CellTiterGlo 48 h; Potency, µM (titrated, usually from 46.1 µM), most hits filed as activators; 0.23% of 320,000 active; AID 485298, 2010; further: nearly all actives have a fitted effect of over 45% in size
#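 Temperature-sensitive fusion-defective S. cerevisiae (e.g. fzo1-1, mgm1-5) were grown with compound in YPEG medium (3% ethanol, 3% glycerol) for 48 hours at 37C. Growth rescue was measured as viability by CellTiterGlo luminescence after 10 minutes at ambient.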
# TDP-43 yeast inh: qHTS of TDP-43 Inhibitors; TDP-43 expressing yeast growth rescue, BacTiter-Glo, 24 h; Potency, µM (series often up to 46.1 µM), hits mostly activators; 1.8% of 410,000 active; AID 652104, 2013; further: nearly all actives have a fitted effect of over 50% in size
#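 Yeast expressing TDP-43 (pregrown in raffinose, seeded at OD600=0.02 in galactose medium) exposed to compounds 24 hr at 30 deg C. Growth read by BacTiter-Glo luminescence; rescue of toxicity appears as increased signal.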
# Hits are given with their value; 0 = inactive; ? = inconclusive; - = no result shown; [ ] = dose if it differs, or a comment. Only some compounds are listed: those with a hit (about 2.2% of all), similar ones and a draw of the others. The call rests on the fitted dose curve; in most records, active means well fitted curve in the direction sought with a large enough effect; inconclusive means small, poorly fitted or top-dose-only effect, or another doubt; inactive means no such curve, though single readings can be large; an effect the other way counts as inactive or inconclusive.
SMILES,aSyn rescue,FUS yeast rescue,Abeta rescue,Mito fusion yeast,TDP-43 yeast inh
CCN1C[C@@H]2[C@@H]3C(=O)N(Cc4ccccc4)C(=O)[C@@H]3[C@](C)(C1=O)N2C(=O)c1ccc(F)cc1,0,0,0,-,0
Cc1cccc(N2CCN(C(=O)COc3ccc4ccc(=O)oc4c3)CC2)c1C,0,0,0,?,?
O=C(c1cc([N+](=O)[O-])ccc1Cl)N1CCN(c2ccccc2)CC1,0,0,0,0,7.9µM
O=C(c1ccccc1)c1ccc(OCC(O)CNCc2cccc(Cl)c2)cc1 (configuration not stated),0,0,0,0,0
COc1cccc(-c2cc(C(F)(F)F)nc(-n3cc(Cl)cn3)n2)c1,0,0,0,0,0
CCOC(=O)c1ccc(NC(=O)CC2C(=O)N(c3ccc(F)cc3)C(=O)N2Cc2ccc3c(c2)OCO3)cc1 (configuration not stated),-,39.8µM,0,-,0
NC(=O)NC[C@@H]1CC[C@@H](Cc2ccc(-c3ccccc3)cc2)O1,0,0,0,-,0
CN(C(=O)c1ccc(NC(=O)Cc2cccc(NC(=O)C3CCCN(C(=O)C4CCC4)C3)c2)cc1)C1CCCC1 (configuration not stated),0,?,0,0,0
Cc1ccc(Nc2nc(-c3ccccc3)nc3ccccc23)cc1,0,0,0,-,13µM
Cc1cccc(N2CCN(c3ncnc4c3nc3n4CCCCC3)CC2)c1C,-,0,0,-,22.4µM
Cc1ccc(-c2nonc2NC(=O)c2ccco2)cc1,0,0,-,0,25.1µM
COc1ccc(Nc2oc(COc3ccc(C)cc3)nc2C#N)cc1,-,0,0,0,22µM
CCn1c(=O)c2cc(C(=O)NC3CCCCCC3)sc2c2ccccc21,-,0,0,-,16µM
O=C(Nc1cccc(C(F)(F)F)c1)C1Cc2c(-c3cccc(F)c3)ccnc2O1 (configuration not stated),?,?,0,-,25µM
CC1(C)OC(=O)C2(Cc3ccc(Cl)cc3N3CCCCC32)C(=O)O1 (configuration not stated),0,-,-,-,-
CCOc1ccc(CNC(=O)CCn2c(=O)c3cccn3c3ccc(F)cc32)cc1,-,0,0,-,0
CC1CCN(C(=O)CCCC(=O)N2CCC(C)CC2)CC1,0,0,0,0,0
COc1ccc(C(=O)N2CCN(c3ccccc3OC)CC2)cc1,0,0,0,0,?
CCOc1nc(Nc2ccccc2)nc(OCC)n1,0,0,0,0,?
Cc1ccc(S(=O)(=O)N2C[C@H]3[C@H]4C(=O)N(c5ccccc5)C(=O)[C@H]4C[C@H](OC(=O)Nc4cccs4)[C@@]3(O)C2)cc1,0,?,0,-,0
CCOc1cc(-c2ccc(OC(=O)c3ccc(C)cc3)c(OC)c2)cc(=O)c2c(C)oc(C)c12,-,?,0,-,17.8µM
Cc1noc(C)c1COc1ccc(C(=O)N2CCN(c3cccc(Cl)c3)CC2)cc1,0,0,0,0,22µM
Cc1csc(SCC(=O)Nc2nc(-c3ccccc3)cs2)n1,0,0,0,0,14µM
O=C(c1ccc(F)cc1)C1CCN(C(=O)c2c(F)cccc2F)CC1,0,0,?,0,?
CCCCCCCCOC(=O)c1cc([N+](=O)[O-])c(Sc2ncnc3nc[nH]c23)c([N+](=O)[O-])c1,0,-,0,-,13µM
SMILES,aSyn rescue,FUS yeast rescue,Abeta rescue,Mito fusion yeast,TDP-43 yeast inh
CCCCCCCCCCCCCCCC[n+]1ccc(C(N)=O)cc1,0,32µM,0,0,0
C[C@H]1CN([C@@H](C)CO)C(=O)CCCn2cc(nn2)CO[C@@H]1CN(C)S(=O)(=O)c1ccc(C#N)cc1,0,0,0,-,0
O=C(Nc1cc(C(F)(F)F)ccc1N1CCCC1)c1ccc2c(c1)OCO2,0,0,0,0,17.8µM
COc1cccc(-n2ccnc2SCC(=O)Nc2cccc(C)c2C)c1,0,0,0,-,15.8µM
CCOC(=O)c1c(C)[nH]c(CCC(=O)NCc2cc(OC)c(OC)c(OC)c2)c1C,-,0,0,-,0
CCOC(=O)CS(=O)(=O)c1nc(-c2ccccc2)cc(C(F)(F)F)n1,0,0,0,0,22µM
CC(=O)c1cccc(NC(=O)CCCSc2nc(-c3ccco3)cc(C(F)(F)F)n2)c1,-,0,0,-,0
CCCCN1C(=O)CN(C2CCCCCC2)C(=O)C1c1ccc(OC(C)C)c(OC)c1 (configuration not stated),-,0,0,-,0
COc1cc(OC)nc(-n2ncc(Br)c(Br)c2=O)n1,0,0,0,?,11µM
CCCCOc1ccc(C(=O)Nc2cccc(C)n2)cc1,0,-,0,0,2.8µM
COc1ccc(-n2c(SCC(=O)Nc3cc(C)c(NC(=O)c4ccccc4)cc3OC)nnc2-c2ccco2)cc1,-,11µM,-,-,-
Cc1cc(C)c(C(N)=O)c(SCC(=O)c2cc(C)n(-c3cc(C)on3)c2C)n1,0,0,0,-,35.5µM
O=C(N/N=C/c1cn(CCOc2ccccc2)c2ccccc12)c1ccncc1,0,0,0,0,0
c1ccc(OCCNc2ccn3nc(-c4ccccc4)cc3n2)cc1,0,0,0,-,0
Cc1cccc(C(=O)N2CCN(c3ncnc4c3cnn4-c3ccccc3)CC2)c1,0,-,0,0,0
COc1ccc(NC(=O)NCc2cccn2C)c(OC)c1,0,28.2µM,0,0,0
Cc1ccc(-c2cc(C(=O)NN=Cc3ccc(-c4ccccc4)cc3)[nH]n2)cc1C,-,0,-,-,-
S=C(NCc1ccccc1)NCc1ccc(CNC(=S)NCc2ccccc2)cc1,0,0,0,0,0
C[C@]1(C2CCCC2)Cc2cc(OCC(=O)O)c(Cl)c(Cl)c2C1=O,0,0,0,-,0
CCN(C(=O)CSc1nc2ccccc2n1Cc1ccc(F)cc1Cl)c1ccccc1,-,0,0,-,0
COC(=O)N[C@@H]1C[C@H]2[C@@H]3CC[C@H]4C[C@@H](OC)CC[C@]4(C)[C@H]3CC[C@@]12C,0,0,0,0,28µM
O=S(=O)(NC(=NCc1ccccc1)c1ccccc1)c1ccccc1,0,0,0,0,0
CC(C)c1ccc(S(=O)(=O)Nc2ccc(SC(F)F)cc2)cc1,0,-,0,0,0
Cc1ccc(-c2nc3sc(CCNC(=O)c4ccco4)c(C)n3n2)cc1,-,0,0,-,20µM
Cc1ccc(-c2nnc(-c3cccnc3)o2)cc1,0,0,0,0,0

# Source: PubChem
